Methyltransferases – Primary Screen for Target Class Profiling of Small Molecule Inhibitors of Methyltransferases. purified enzyme, MTase-Glo SAH luminescence; stronger effect = lower value. calls only at 40 µM. 25,000 tested, 3.9% active. AID 1745853, 2022; call rule not given here
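Each enzyme was reacted with SAM and its substrate, with compounds tested once at 40 uM; SAH formed was read by MTase-Glo luminescence.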
Calls only; . = inactive; + = active, no number; ! = not confirmed by another sample. This is one part of a sample in which hits are shown more often than they occur.

SMILES | Methyltransferases
Cc1cnc(-c2cccnc2)n1C1CCCN(CC2CCCCC2)C1 (stereo not given) | .
CCOC(=O)c1cc2n(n1)CC(C)(C(=O)NCc1ccccc1)N(c1ccc(OC)cc1)C2=O (stereo not given) | .
COc1ccc(OC)c(S(=O)(=O)N2CCC3(CC2)C(OC)C(=O)N3CC2CC2)c1 (stereo not given) | .
CC(C)Cn1c(=O)c2ccccc2n2c(SCC(=O)Nc3ccc4c(c3)OCCO4)nnc12 | .
CC(C)Cn1c(=O)c2cc(F)ccc2n2c(SCC(=O)Nc3ccc(Cl)cc3)nnc12 | .
Cn1cc(CN2CCCCCNC(=O)[C@@H]3CCC[C@@H]32)c2ccccc21 | .
Cn1c(=O)n(C)c2cc(S(=O)(=O)N(Cc3ccccc3)C(=O)c3ccncc3)ccc21 | .
CC[C@H](C)C(=O)O[C@H]1C[C@@H](C)C=C2C=C[C@H](C)[C@H](CC[C@@H]3C[C@@H](O)CC(=O)O3)[C@H]21 | .
Cc1ccc(C(N)=O)cc1Nc1nccc(-c2cn(C(C)C)c3cnccc23)n1 | +
CC1CCN(CCCNC(=O)CCc2nnc3n(Cc4ccc(Cl)cc4)c(=O)c4ccccc4n23)CC1 | +
CCOCCCNC(=O)CCc1nnc2n(Cc3ccc(F)cc3)c(=O)c3ccccc3n12 | .
Cc1ccc(CCN2C(=O)CSc3c(c4ccccc4n3C)C2C(=O)NCCC(C)C)cc1 (stereo not given) | .
C=C1C(=O)O[C@@H]2C=C(COC(C)=O)CC/C=C(\CO)CC[C@@H]12 | +
CC1CCC(NC(=O)Cn2c(=O)oc3cc(S(=O)(=O)NCc4ccccc4)ccc32)CC1 (stereo not given) | .
Cc1ccc(N2C(=O)c3cc(C(C)(C)C)nn3CC2(C)C(=O)NCc2ccccc2)c(C)c1 (stereo not given) | .
O=C(NCc1ccc2c(c1)OCO2)c1sc(=S)n2c1[nH]c(=O)c1cc3c(cc12)OCO3 | .
C=CCn1c(=O)c2ccc(C(=O)NC(C)C)cc2n2c(=O)n(CC(=O)Nc3ccc(C)c(F)c3)nc12 | .
Cc1cccc(CN2CC(=O)N(Cc3ccc(F)cc3)c3ccccc3S2(=O)=O)c1 | .
COc1ccc(CNC(=O)CSc2nnc3n(CCc4ccccc4)c(=O)c4ccccc4n23)cc1 | .
CC1(C(=O)NC2CCCCCC2)Cn2c(cc3occc32)C(=O)N1Cc1ccccc1Br (stereo not given) | .
COc1ccc(N2C(=O)c3ccc(-c4ccco4)n3CC2(C)C(=O)NC2CCCC2)cc1 (stereo not given) | .
Cc1cccc(N2C(=O)c3cc4occc4n3CC2(C)C(=O)NC2CCC(C)CC2)c1C (stereo not given) | .
COc1cc(/C=C/C(=O)OC2CC(C)=C(C(=O)O)/C2=C/CO[C@@H]2O[C@H](CO)[C@@H](O)[C@H](O)[C@H]2O)ccc1O (stereo not given in full) | .
Cc1ccc2c(c1)c1c(n2CCc2ccc(C)nc2)CCN(C)C1 | +
Cn1cccc1C(=O)N1CC[C@H](CO)[C@H](NC(=O)C2CC2)C1 | .
SMILES | Methyltransferases
OC[C@H]1O[C@@H](n2cnc3c(NC4CCCC4)ncnc32)[C@H](O)[C@@H]1O | .
Cc1ccc(CCNC(=O)CCc2nnc3n(Cc4ccccc4)c(=O)c4ccccc4n23)cc1 | .
CCc1ccc(NC(=O)Cn2nc3n(Cc4ccc(C)cc4)c(=O)c4ccccc4n3c2=O)cc1 | .
C=Cc1ccc(Cn2nc3n(CCC)c(=O)c4ccc(Cl)cc4n3c2=O)cc1 | .
CCN(CCCN1C(=O)c2cc3occc3n2CC1(C)C(=O)NC1CCCCC1)c1cccc(C)c1 (stereo not given) | .
COc1cccc(N2CCN(S(=O)(=O)c3cccc(-c4nc(-c5ccccc5)no4)c3)CC2)c1 | .
Cc1ccc(NC(=O)CSc2nnc3n(Cc4ccccc4)c(=O)c4ccccc4n23)cc1 | .
OCC1(CC2CC2)CCCN(Cc2ccc(C(F)(F)F)nc2)C1 (stereo not given) | .
C#Cc1cccc(Nc2ncnc3cc(OC)c(OCCCCCCC(=O)NO)cc23)c1 | +
C=C1C(=O)O[C@@H]2C3=C(C)CCC[C@]3(C)CC[C@@]12O | +
COc1ccc(NC(=O)Cn2nc3n(CC(C)C)c(=O)c4ccccc4n3c2=O)cc1 | .
C#CCNCc1cc2cc(OCc3ccccc3)ccc2[nH]1 | .
Cc1ccc(NC(=O)N2Cc3c(sc4c3CCCC4)-n3cccc3C2c2cc(F)cc(F)c2)cc1 (stereo not given) | .
CC(C)CCNC(=O)C1(C)Cn2nc(C(=O)NCc3ccccc3F)cc2C(=O)N1C (stereo not given) | .
CCCn1c(=O)c2ccc(C(=O)NCC(C)C)cc2n2c(=O)n(CC(=O)NC3CCCCC3)nc12 | .
CN(C)CCOC(C)(c1ccccc1)c1ccc(Cl)cc1 (stereo not given) | +
CC1CCN(CCCNC(=O)CCc2nnc3n(Cc4ccccc4)c(=O)c4ccccc4n23)CC1 | +
CC(C)(C)c1cc2n(n1)CC(C)(C(=O)NCc1ccccc1)N(c1ccc(F)cc1F)C2=O (stereo not given) | .
Cc1ccc(C)c(N2CCN(S(=O)(=O)c3cc4[nH]c(=O)[nH]c4cc3C)CC2)c1 | .
CC(C)CNC(=O)c1ccc2c(=O)n(C(C)C)c3nn(Cc4ccccc4F)c(=O)n3c2c1 | .
CC(C)OCCCn1c(=O)c2ccccc2n2c(CCC(=O)NCc3ccccc3)nnc12 | .
CC(C)CCNC(=O)C1(C)Cn2c(cc3ccccc32)C(=O)N1CCc1ccc(Cl)cc1 (stereo not given) | .
CC(C)NC(=O)c1ccc2c(=O)n(C(C)C)c3nn(CC(=O)NCc4ccccc4Cl)c(=O)n3c2c1 | .
c1ccc(-c2nnc([C@H]3CCN(C4CCC4)C3)o2)cc1 | .
CCOc1ccc(CCNC(=O)c2cc3n(n2)CC(C)(C(=O)NC2CCCC2)N(C)C3=O)cc1 (stereo not given) | .
SMILES | Methyltransferases
CC1CCCCN1CCN1C(=O)c2ccc(-c3ccco3)n2CC1(C)C(=O)NC1CCCCCCC1 (stereo not given) | .
CC1(C(=O)NC2CCCCC2)Cn2nc(-c3cccs3)cc2C(=O)N1CCc1ccc(Cl)cc1 (stereo not given) | .
CC(C)Cn1c(=O)c2ccccc2n2c(CCC(=O)NCc3ccc4c(c3)OCO4)nnc12 | .
CCCn1c(=O)c2ccc(C(=O)NC(C)C)cc2n2c(=O)n(CC(=O)NC(C)CC)nc12 (stereo not given) | .
CN1C(=O)c2cc(C(=O)NCCc3ccccc3Cl)nn2CC1(C)C(=O)NCc1ccccc1 (stereo not given) | .
CCC(C(=O)N(C)Cc1ccc(OC)c2ncccc12)n1cccn1 (stereo not given) | .
Cc1cnc(-c2cccnc2)n1CC1CCN(S(=O)(=O)c2ccccc2)CC1 | .
CCOc1ccc(NC(=O)c2ncn3c2C(=O)N(C2CC2)C(C)(C(=O)NCc2ccc(F)cc2)C3)cc1 (stereo not given) | .
O=C(O)c1cccnc1Nc1cccc(C(F)(F)F)c1 | .
CC1CCCCC1NC(=O)C1(C)Cn2c(cc3occc32)C(=O)N1Cc1ccccc1Cl (stereo not given) | .
Cn1cc(-c2cnn3c(N)c(Br)c([C@@H]4CCCNC4)nc23)cn1 | +
Cc1ccccc1CN1CC(=O)N(Cc2ccc(F)cc2)c2ccccc2S1(=O)=O | .
NC(=O)c1cccc2cn(-c3ccc([C@@H]4CCCNC4)cc3)nc12 | +!

Screens (PubChem BioAssay)
